Growth inhibition, inhibition and outcome data for 19 compounds are collected here from PubChem BioAssay.

Values joined by “and” are separate entries in the source; they are usually repeats but may differ in a detail not shown here. Identical values can stand only once. Unmarked numbers belong to inactive results. For some assays here: Potency and affinity values are given separately. Active and inactive are the calls of the source. Unless noted, the rule behind the calls is not given here.

Test [1] in a line: antimalarial activity against Dd2 strain (AID 2302;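 active = growth inhibition above 50% at the single 2 µM test dose, taken to imply half-maximal potency below 2 µM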;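 note: 0% = DMSO untreated growth and 100% = chloroquine plus artemisinin killed control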). The conditions noted are these: P. falciparum Dd2 in RBCs, LDH growth readout, 72 h; at 2 µM; stronger effect = higher value.
The nature of test [2]: human hepatoma cell viability loss – ATP luminescence, cytotoxicity control for P. falciparum antimalarial project, primary screen (AID 2303;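 active = inhibition above 50%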;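 note: 0% = DMSO wells and 100% = digitonin-killed cells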). The following applies: HepG2 viability, 24-48 h, at 10 µM, stronger effect = higher value.
The target of test [3] is L-lactate dehydrogenase (Plasmodium falciparum (isolate CDC / Honduras)) (UniProt Q27743). In words: PfLDH activity inhibition – cell lysate, 3D7 strain, counter-screen for P. falciparum growth inhibition project (AID 2304).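 Note: 0% = vehicle and 100% = reference inhibitor.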 The conditions noted are these: P. falciparum 3D7 crude extract, LDH APAD/NBT absorbance; at 2 µM; stronger effect = higher value.
L-lactate dehydrogenase (Plasmodium falciparum (isolate CDC / Honduras)), sequence (Q27743 whole entry, looked up): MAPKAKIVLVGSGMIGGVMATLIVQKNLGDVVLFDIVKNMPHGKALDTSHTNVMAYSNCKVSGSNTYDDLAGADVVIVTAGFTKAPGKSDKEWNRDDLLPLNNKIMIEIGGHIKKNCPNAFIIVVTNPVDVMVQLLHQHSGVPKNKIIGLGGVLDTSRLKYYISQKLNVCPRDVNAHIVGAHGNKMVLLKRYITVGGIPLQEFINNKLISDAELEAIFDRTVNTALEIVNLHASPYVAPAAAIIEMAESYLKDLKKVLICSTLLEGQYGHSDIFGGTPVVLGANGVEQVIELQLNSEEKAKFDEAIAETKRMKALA
Test [4] is described as follows: inhibition of 3D7 malaria parasite growth – strain 3D7 (AID 2306).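 Note: 0% = DMSO wells and 100% = chloroquine plus artemisinin control wells.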 The conditions noted are these: P. falciparum 3D7 erythrocytic growth, LDH absorbance, 72 h; at 2 µM; stronger effect = higher value.
For test [5], the target named is Calcium-dependent protein kinase 1 (Plasmodium falciparum (isolate 3D7)) (UniProt P62344). In words: PfCDPK1 kinase inhibitors, biochemical, TCAMS library (AID 1159585; cut-off not given, nearly all actives have IC50 up to about 0.98 µM;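 note: inhibitors leave more ATP so luminescence rises with inhibition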). The conditions noted are these: recombinant PfCDPK1, Kinase-Glo ATP depletion luminescence.
Calcium-dependent protein kinase 1 (Plasmodium falciparum (isolate 3D7)), sequence (P62344 whole entry, looked up): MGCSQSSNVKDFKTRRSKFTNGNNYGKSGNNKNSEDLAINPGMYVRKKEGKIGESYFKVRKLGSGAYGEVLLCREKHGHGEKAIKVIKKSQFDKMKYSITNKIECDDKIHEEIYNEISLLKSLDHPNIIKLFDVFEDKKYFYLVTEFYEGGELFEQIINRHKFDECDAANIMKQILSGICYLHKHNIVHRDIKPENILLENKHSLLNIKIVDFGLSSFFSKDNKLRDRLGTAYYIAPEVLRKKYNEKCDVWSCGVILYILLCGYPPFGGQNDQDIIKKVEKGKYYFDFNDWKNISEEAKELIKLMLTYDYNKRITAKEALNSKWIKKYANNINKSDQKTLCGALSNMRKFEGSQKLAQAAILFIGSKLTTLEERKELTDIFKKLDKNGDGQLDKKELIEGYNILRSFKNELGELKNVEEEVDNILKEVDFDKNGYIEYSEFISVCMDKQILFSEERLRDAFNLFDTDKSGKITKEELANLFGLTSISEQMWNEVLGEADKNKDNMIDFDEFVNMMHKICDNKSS
Test [6] concerns the target Plasmodium falciparum protein kinase 6 (PK6, PF3D7_1337100) (UniProt Q8IDW1). Put plainly: PfPK6 kinase inhibitors, biochemical, TCAMS library (AID 1159586). The conditions noted are these: recombinant PfPK6, Kinase-Glo ATP depletion luminescence. A general note: Kinase-Glo measures the ATP left after a reaction by luminescence.
The target of test [7] is Protein kinase 7 (PK7), Plasmodium falciparum 3D7 (PF3D7_0213400) (UniProt Q7YTF7). In words: inhibition of Plasmodium PK7 catalytic activity – biochemical, TCAMS antimalarial set, Kinase-Glo luminescence (AID 1159587). The conditions noted are these: recombinant PfPK7, Kinase-Glo ATP depletion luminescence.
Protein kinase 7 (PK7), Plasmodium falciparum 3D7 (PF3D7_0213400), sequence (Q7YTF7 1-343): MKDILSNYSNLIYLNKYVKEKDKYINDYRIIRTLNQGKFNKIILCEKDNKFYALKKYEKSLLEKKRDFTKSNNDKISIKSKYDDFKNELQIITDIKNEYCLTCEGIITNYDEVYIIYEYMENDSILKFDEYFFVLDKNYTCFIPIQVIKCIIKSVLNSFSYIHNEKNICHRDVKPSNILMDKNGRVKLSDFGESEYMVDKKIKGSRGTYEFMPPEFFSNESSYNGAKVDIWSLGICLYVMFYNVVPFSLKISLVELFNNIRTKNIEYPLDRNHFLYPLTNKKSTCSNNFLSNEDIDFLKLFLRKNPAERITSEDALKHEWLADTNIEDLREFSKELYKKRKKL
In test [8] the target is Calcium-dependent protein kinase 4 (Plasmodium falciparum (isolate 3D7)) (UniProt Q8IBS5). Put plainly: PfCDPK4 kinase inhibitors, biochemical, TCAMS library (AID 1159588; cut-off not given, nearly all actives have IC50 up to about 0.91 µM). The following applies: recombinant PfCDPK4, Kinase-Glo ATP depletion luminescence.
Calcium-dependent protein kinase 4 (Plasmodium falciparum (isolate 3D7)), sequence (Q8IBS5 whole entry, looked up): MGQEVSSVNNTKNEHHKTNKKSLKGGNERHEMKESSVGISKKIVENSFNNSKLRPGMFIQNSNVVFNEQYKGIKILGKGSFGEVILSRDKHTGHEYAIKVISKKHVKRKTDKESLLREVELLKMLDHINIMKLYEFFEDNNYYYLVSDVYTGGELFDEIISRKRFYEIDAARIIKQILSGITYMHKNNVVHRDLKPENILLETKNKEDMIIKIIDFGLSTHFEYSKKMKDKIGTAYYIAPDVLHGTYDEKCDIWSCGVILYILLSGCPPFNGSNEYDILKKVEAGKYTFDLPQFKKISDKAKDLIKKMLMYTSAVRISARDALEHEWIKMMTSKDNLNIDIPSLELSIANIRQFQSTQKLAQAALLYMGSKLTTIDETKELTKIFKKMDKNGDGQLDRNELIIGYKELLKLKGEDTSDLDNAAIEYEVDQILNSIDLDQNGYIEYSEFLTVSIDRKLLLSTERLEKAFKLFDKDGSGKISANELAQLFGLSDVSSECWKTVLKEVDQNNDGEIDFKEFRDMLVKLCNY

Plasmodium falciparum protein kinase 6 (PK6, PF3D7_1337100), sequence (Q8IDW1 1-305): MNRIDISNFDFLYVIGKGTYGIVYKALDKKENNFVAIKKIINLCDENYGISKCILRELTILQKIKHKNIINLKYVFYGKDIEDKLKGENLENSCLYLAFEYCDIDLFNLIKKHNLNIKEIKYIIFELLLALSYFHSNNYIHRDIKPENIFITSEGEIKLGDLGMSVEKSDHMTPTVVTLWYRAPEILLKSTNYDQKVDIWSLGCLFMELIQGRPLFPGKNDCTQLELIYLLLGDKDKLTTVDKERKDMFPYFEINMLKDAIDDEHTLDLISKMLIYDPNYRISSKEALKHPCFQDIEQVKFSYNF

For orientation: inhibition means the change of the read-out against control, counted positive when it falls. Turning to `COc1cc(Cc2cnc(N)nc2N)cc(OCCCCc2nn[nH]n2)c1OC`, the growth inhibition in test [1] was 0%; in test [4], 97% (active). The inhibition is 7% in test [2] and 1% in test [3]. The outcome in test [5], in test [6], in test [7] and in test [8] was inactive.

Consider `Cc1ccc(NC(=O)NCCCCCN2CCC(c3c[nH]c4ccccc34)CC2)cc1I`, for which the growth inhibition in test [1] is 5%; in test [4], 94% (active). The inhibition is 96% (active) in test [2] and 6% in test [3]. Besides, the result in test [5], in test [6], in test [7] and in test [8] was inactive.

Turning to `CCCCN(Cc1cc(Cl)c(OC)c(OC)c1)c1ccc(C(O)(C(F)(F)F)C(F)(F)F)cc1`, the growth inhibition in test [1] is 73% (active); in test [4], 98% (active). Besides, the inhibition in test [2] was 3%; in test [3], 6%. Moreover, the outcome in test [5], in test [6], in test [7] and in test [8] was inactive.

With `CCCCCCCc1ccc(-c2c(C)[nH]c(C)c(Cl)c2=O)cn1`, the growth inhibition is 96% (active) in test [1] and 99% (active) in test [4]. Further, the figures for the inhibition in test [2] and in test [3] were -4% and -2%, respectively. The outcome in test [5], in test [6], in test [7] and in test [8] was inactive.

Regarding `O=C1C(c2ccccc2)=C(Nc2ccc(Cl)cc2)c2ccccc21`, the values for the growth inhibition in test [1] and in test [4] were 59% (active) and 91% (active), respectively. Also, the inhibition was 5% in test [2] and -2% in test [3]. In addition, the outcome in test [5], in test [6], in test [7] and in test [8] was inactive.

Consider `O=C(NCCCCN1CC[C@@H]2c3cccc(O)c3CC[C@H]21)c1ccc(-c2ccccc2)cc1`, for which the growth inhibition in test [1] was 50% (active); in test [4], 81% (active). Further, the inhibition in test [2] was 23%; in test [3] it was 2%. Moreover, the result in test [5], in test [6], in test [7] and in test [8] was inactive.

For `Clc1ccc2c(NN=Cc3cccnc3)ccnc2c1`, the growth inhibition in test [1] is 86% (active); in test [4], 100% (active). Further, the inhibition in test [2] is -9%; in test [3] it was 3%. Besides, the result in test [5], in test [6], in test [7] and in test [8] was inactive.

With `COc1ccc2nccc([C@@H](O)CN3CCC(NCc4ccc5nnsc5c4)CC3)c2c1`, the growth inhibition was 0% in test [1] and 99% (active) in test [4]. Further, the values for the inhibition in test [2] and in test [3] were 16% and 5%, respectively. Besides, the result in test [5], in test [6], in test [7] and in test [8] was inactive.

Regarding `Cc1noc(C)c1-c1cccc(CNCc2cccc(-c3csc(-c4nc5ccccc5[nH]4)c3)c2)c1`, the figures for the growth inhibition in test [1] and in test [4] were 74% (active) and 100% (active), respectively. Besides, the inhibition is 32% in test [2] and -7% in test [3]. Besides, the outcome in test [5], in test [6], in test [7] and in test [8] was inactive.

With `O=C(Nc1cccc(-c2cccc(-c3nc4ccccc4[nH]3)c2)c1)N[C@@H]1C[C@H]1c1ccccc1`, the growth inhibition is 22% and 27% in test [1]; 87% (active) and 90% (active) in test [4]. Also, the inhibition in test [2] is 40% and 8%; in test [3], 2% and 1%. The outcome in test [5], in test [6], in test [7] and in test [8] was inactive.

On to `O=c1cc(NCCCNCc2cc(Cl)cc(Cl)c2OCc2ccccc2)[nH]c2ccccc12`, for which the figures for the growth inhibition in test [1] and in test [4] were 50% (active) and 91% (active), respectively. Also, the inhibition is -4% in test [2] and -2% in test [3]. Moreover, the result in test [5], in test [6], in test [7] and in test [8] was inactive.

On to `O=C(/C=C/c1ccc(Cl)c(Cl)c1)NCCCCCN1CCC(NC(=O)Nc2cccc(C(F)(F)F)c2)CC1`, for which the growth inhibition in test [1] was 11%; in test [4] it was 102% (active). Also, the inhibition was 61% (active) in test [2] and 4% in test [3]. The result in test [5], in test [6], in test [7] and in test [8] was inactive.

As to `O=C(/C=C/c1ccc(Cl)c(Cl)c1)NCCCCCN1CCC(NC(=O)Nc2ccccc2Cl)CC1`, the values for the growth inhibition in test [1] and in test [4] were 23% and 102% (active), respectively. In addition, the inhibition in test [2] is 56% (active); in test [3] it was 3%. Also, the result in test [5], in test [6], in test [7] and in test [8] was inactive.

Consider `CCCCCN1CCCC1CNS(=O)(=O)c1ccc(C(=O)Nc2cccc(C(F)(F)F)c2)cc1` (configuration not stated), for which the growth inhibition was -1% in test [1] and 95% (active) in test [4]. Further, the inhibition was 16% in test [2] and -4% in test [3]. For the same compound, the outcome in test [5], in test [6], in test [7] and in test [8] was inactive.

With `O=c1cc(NCCCNCc2ccc(Cl)c(Cl)c2)[nH]c2cc(Cl)ccc12`, the growth inhibition was 51% (active) in test [1] and 95% (active) in test [4]. For the same compound, the inhibition in test [2] and in test [3] was 1% throughout. In addition, the outcome in test [5], in test [6], in test [7] and in test [8] was inactive.

Consider `CCCc1cc(Cc2cnc(N)nc2N)cc(CCC)c1OC`, for which the growth inhibition was 1% in test [1] and 92% (active) in test [4]. The inhibition in test [2] is 18%; in test [3] it was 1%. Further, the outcome in test [5], in test [6], in test [7] and in test [8] was inactive.

Regarding `O=C(/C=C/c1ccc(Cl)c(Cl)c1)NC1CCN(Cc2ccc(O)cc2)CC1`, the results for the growth inhibition in test [1] and in test [4] were 43% and 103% (active), respectively. The inhibition in test [2] is -1%; in test [3] it was 3%. Further, the outcome in test [5], in test [6], in test [7] and in test [8] was inactive.

Regarding `CC(C)(C)C1CCc2nc(N)nc(N)c2C1` (configuration not stated), the results for the growth inhibition in test [1] and in test [4] were 38% and 94% (active), respectively. Besides, the inhibition was 69% (active) in test [2] and 6% in test [3]. Moreover, the outcome in test [5], in test [6], in test [7] and in test [8] was inactive.

As to `O=C1Nc2cccc3c2C1(CCCCN1CCC(c2cc4ccncc4[nH]2)CC1)CCC3` (configuration not stated), the growth inhibition in test [1] is -2% and -4%; in test [4] it was 97% (active) and 99% (active). The inhibition was -1% and -8% in test [2]; -3% in test [3]. Moreover, the result in test [5], in test [6], in test [7] and in test [8] was inactive.
